Measurements from PubChem BioAssay AID435005 (Broad Institute, 2010).
Among all 300,000 compounds or so, about 2,400 (0.8%) were called active. What follows is part of a selection rich in actives, with near analogues and random picks from the rest. A number with no mark means an inactive call.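 The calls were made as follows: active = Every replicate reaches about 75%, or at least half do and their mean reaches it too (limit read from the data); inconclusive = At least half of replicates reach the limit but their mean does not; inactive = Under half of replicates reach the limit.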

assay: inhibitors of cytokine-induced beta cell apoptosis, primary screen, luminescence (AID 435005); details: INS-1E cytokine-induced death, ATP luminescence, 48 h; active compounds read high; percent of positive-control rescue, neutral wells zero; concentration not given here;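 also: 0% = cytokine-treated negative control wells and 100% = positive control rescue; higher means more ATP so stronger rescue from cytokine killing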

First: COc1cc(NS(=O)(=O)c2ccc(NC(C)=O)cc2)cc(OC)c1
Second: CC(=O)Nc1ccc(S(=O)(=O)Nc2ccc(N3CCOCC3)c(F)c2)cc1
The protection from apoptosis of the first is higher: 25.4% for the first, 2.71% for the second.

Going from `COc1ccc(C)cc1NC(=O)CSc1cccc[n+]1[O-]` to `Cc1cccc(C(=O)NNC(=O)c2cccc([N+](=O)[O-])c2)c1`, the protection from apoptosis falls from -1.83% to -5.35%.

Going from `CSc1ncccc1C(=O)NCC(c1ccco1)N1CCCCC1` (stereo unspecified) to `COc1cc(/C=N/NC(=O)c2ccoc2C)ccc1OCCN1CCCCC1`, the protection from apoptosis rises from -20.2% to -1.12%.

Going from `CC(C(=O)N1CCc2ccccc21)N(C)CC(=O)Nc1ccc(F)cc1` (stereo unspecified) to `CN(CC(=O)Nc1ccc(Cl)cc1)CC(=O)Nc1cccc2ccccc12`, the protection from apoptosis falls from 6.77% to 0.976%.

Compared with `Fc1ccc2cnc(-c3ccccc3)cc2c1`, `CCOc1ccccc1C1CC(c2ccccc2)Nc2nc(N)nn21` (stereo unspecified) is higher in protection from apoptosis: -4.87% for the first, 2.14% for the second.

Going from `C[C@]12CC[C@H](O)CC1=CCC1C2CC[C@@]2(C)C1CC[C@@H]2NC(=O)CCC(=O)O` (stereo partly specified) to `COc1ccccc1NC(=O)COC(=O)CNC(=O)C1CCCCC1`, the protection from apoptosis falls from 0.606% to -4.98%.

Going from `COc1cc(OC)cc(C(=O)NNC(=O)Cc2cccs2)c1` to `O=C(CCCOc1ccccc1)NNC(=O)c1ccc(Cl)cc1`, the protection from apoptosis rises from -2.67% to -1.22%.

Compared with `CC(=O)c1c(C)oc2ccc(NS(=O)(=O)c3ccccc3)cc12`, `CC(=O)c1c(C)oc2ccc(NS(=O)(=O)c3ccc(C(=O)O)cc3)cc12` is lower in protection from apoptosis: -0.111% for the first, -1.56% for the second.

Compared with `Cc1ccc(S(=O)(=O)N2CCN(C(=O)CN3C(=O)NC(C)(c4ccc(Cl)cc4)C3=O)CC2)c(C)c1` (stereo unspecified), `Cc1[nH]n(-c2ccc([N+](=O)[O-])cc2)c(=O)c1C=NCCN1CCN(C(=O)c2ccccc2F)CC1` is higher in protection from apoptosis: 0.524% for the first, 48.6% for the second.

Going from `Cc1ccc(S(=O)(=O)N(C)CC(=O)NCC(c2ccc(F)cc2)N2CCOCC2)cc1` (stereo unspecified) to `C[C@H](CO)N1C[C@H](C)[C@@H](CN(C)S(=O)(=O)c2ccc(F)cc2)Oc2ccc(NC(=O)CCC(F)(F)F)cc2C1=O`, the protection from apoptosis falls from -2.01% to -4.6%.

First: CC(C)CC1NC(=O)c2cc(Cl)ccc2-n2c1nc1ccccc1c2=O (stereo unspecified)
Second: CCN(CC)CCCN=Cc1c(O)n(-c2ccc(C)cc2)c(=O)c2ccccc12
The protection from apoptosis of the first is higher: -3.6% for the first, -3.92% for the second.

First: O=C(Nc1cccc(S(=O)(=O)N2CCCCC2)c1)c1cncc(Br)c1
Second: O=C(CN1C(=O)NC2(CCCCCC2)C1=O)Nc1ccc([N+](=O)[O-])cc1
The protection from apoptosis of the first is lower: -1.23% for the first, 0.997% for the second.

Going from `CCCSc1ccc([C@H]2N[C@@](Cc3ccccc3)(C(=O)OC)[C@H]3C(=O)N(C)C(=O)[C@@H]23)cc1` to `CCCCCCSc1ccc([C@@H]2[C@H]3C(=O)N(CC)C(=O)[C@H]3[C@]3(C(=O)OC)CCCCN23)cc1`, the protection from apoptosis rises from -4.97% to 2.19%.

Compared with `CCOc1ccc(-n2c(O)c(/C=N/c3ccnn3Cc3ccncc3)c3ccccc3c2=O)cc1`, `COc1ccc(C(=O)C(C)OC(=O)c2cccc(S(=O)(=O)Nc3c(C)n(C)n(-c4ccccc4)c3=O)c2)cc1` (stereo unspecified) is lower in protection from apoptosis: -6.16% for the first, -20.9% for the second.

Going from `C/C(=N\NS(=O)(=O)c1ccccc1)c1c(O)cc(C)oc1=O` to `Cc1occc1C(=O)N/N=C/c1ccc(-c2cccc([N+](=O)[O-])c2)o1`, the protection from apoptosis rises from -4% to 4.96%.

Compared with `Cc1csc2nc(COC(=O)c3cccc(N(C)C)c3)cc(=O)n12`, `Cc1onc(-c2c(F)cccc2Cl)c1C(=O)OCC(=O)N1C(C)CCCC1C` (stereo unspecified) is higher in protection from apoptosis: 0.447% for the first, 1.7% for the second.

Going from `COc1ccc(C2CC(c3ccc(C)cc3)Nc3nc(N)nn32)cc1` (stereo unspecified) to `COc1ccc(C2CC(c3ccc(Cl)cc3Cl)Nc3nc(N)nn32)cc1OC` (stereo unspecified), the protection from apoptosis rises from -2.94% to -0.0368%.

Compared with `Nc1nc2n(n1)C(c1ccco1)CC(c1ccc(Cl)c(Cl)c1)N2` (stereo unspecified), `COc1ccc(C2=Nn3c(nnc3-c3ccccc3OC)SC2)cc1OC1CCCC1` is higher in protection from apoptosis: 0.887% for the first, 31.3% for the second.

Going from `CCCCN(C(=O)C1=NN(c2cc(C)ccc2C)C(=O)CC1)c1c(N)n(CCC)c(=O)[nH]c1=O` to `CCCOc1ccc(Cc2c(O)nc(SC)[nH]c2=O)cc1C`, the protection from apoptosis falls from 1.47% to -2.93%.

Compared with `COC(=O)C1=C(C)NC(=S)NC1c1ccc(OCC(=O)N2CC(C)OC(C)C2)c(OC)c1` (stereo unspecified), `O=C(CN1C(=O)NC2(CCCC2)C1=O)Nc1cc(C(F)(F)F)ccc1N1CCOCC1` is higher in protection from apoptosis: 0.55% for the first, 1.66% for the second.

First: O=C(N/N=C/c1ccccc1O)C1CCCC1
Second: O=C(CCCO)N/N=C/c1cc(Br)ccc1O
The protection from apoptosis of the first is higher: 8.23% for the first, 2.57% for the second.

First: CCCOc1ccc(C(=O)NCCc2ccccc2)cc1
Second: O=C(NCCc1c[nH]c2ccccc12)C1CCN(Cc2ccc(Br)cc2)CC1
The protection from apoptosis of the first is higher: 9.99% for the first, -12.4% for the second.

Going from `CCOc1ccc(CN2CCCN(C)CC2)cc1` to `Cc1ccc(N2C(=O)N3[C@@H]4c5ccccc5OC[C@@H]4[C@@H](c4ccccc4)[C@@]3(C)C2=O)cc1`, the protection from apoptosis rises from -3.58% to -1.96%.

In the case of `CC(=O)Nc1ccc(S(=O)(=O)Nc2ccc(N3CCCCC3)cc2)cc1`, the protection from apoptosis is reported as 119% (active).
With `COc1ccc(S(=O)(=O)Nc2ccc3oc(C)c(C(C)=O)c3c2)cc1` the protection from apoptosis was 87.4% (active).
In the case of `CCOc1ccc(-n2c(O)c(/C=N/Nc3nc(C)cc(C)n3)c3ccccc3c2=O)cc1`, the protection from apoptosis is reported as 83.2% (active).
In the case of `Cc1ccc(C2CC(c3cccc(C)c3)n3nc(N)nc3N2)cc1` (stereo unspecified), the protection from apoptosis is reported as 101% (active).
In the case of `Cc1ccc(C2CC(c3cccc(Br)c3)n3nc(N)nc3N2)cc1` (stereo unspecified), the protection from apoptosis is reported as 91.3% (active).
In the case of `O=C(N/N=C/c1ccccc1O)/C(=C/c1ccccc1)CCO`, the protection from apoptosis is reported as 85.8% (active).
For `CCCOc1ccc(Cc2c(Cl)nc(SC)nc2NC)cc1`, the protection from apoptosis was 82.7% (active).
For `CCOc1ccc(CN2CCN(Cc3c[nH]c4ccccc34)CC2)cc1`, the protection from apoptosis was 76.1% (active).
In the case of `Cc1[nH]n(-c2ccccc2)c(=O)c1/C=N/NC(=O)c1ccoc1C`, the protection from apoptosis is reported as 107% (active).
With `Cc1ccc(-n2[nH]c(C)c(/C=N/NC(=O)c3cccc([N+](=O)[O-])c3)c2=O)cc1C` the protection from apoptosis was 106% (active).
